# Measurements reported in PubChem BioAssay.
# Where “and” joins values, the source holds several entries; their conditions need not be identical. Equal entries are not always repeated. Calls of active or inactive are those of the source.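 The calls were made as follows, unless noted: active = thallium flux through the channel raised or lowered by more than 3 SD from vehicle-only wells, actives on both sides; inactive = the rest.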
# Columns and labels:
# [1] = system: Hepatitis C virus NS3 helicase; assay: HCV NS3 helicase inhibitors, primary screen, biochemical, fluorescence polarization, NIH Clinical Collection (AID 743270; call rule not given here); details: NS3 helicase binding to Cy5-dT15 DNA, stronger effect = higher value, concentration not given here
# [2] = molecular target: Single-stranded DNA-binding protein (Escherichia coli (strain K12)) (UniProt P0AGE0); assay: E. coli SSB displacement from DNA, counter-screen for HCV NS3 helicase inhibitor project, biochemical, fluorescence polarization, NIH Clinical Collection (AID 743271; in the data active = inhibition above about 28%); details: stronger effect = higher value, concentration not given here
# [3] = fluorescence interference in NS3h assay format, artefact control for HCV NS3 helicase inhibitor project, biochemical, NIH Clinical Collection (AID 743272; call rule not given here;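 also: HCV NS3 helicase with a Cy5 labelled single stranded DNA probe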); details: fluorescence interference counterscreen, stronger effect = lower value
# [4] = stimulators of nuclear beta-catenin in C2C12, primary screen, imaging, WNT3A-conditioned medium, mouse C2C12, NPC library (AID 1117326; in the data active = nuclear beta-catenin stimulation mostly above about 4.2%, no sharp cut-off; inactive = mostly below about 10%); details: stronger effect = higher value
# [5] = stimulators of insulin release from INS-1E, primary screen, cell-based, 5 mM glucose, NPC library (AID 1117329;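 active = compound raises insulin release from rat beta cells at 5 mM glucose, no numeric limit stated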); details: rat INS-1E insulin secretion, at 10 µM, stronger effect = higher value
# [6] = growth inhibition of GSK3B-pretreated HCT116 cells – cell-based, CellTiter-Glo, 0.2 to 20 µM (AID 1117336;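 active = compounds lowering colon cancer cell viability after pretreatment blocking the GSK3B kinase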); details: HCT116 viability after GSK3B inhibitor, at 20 µM, stronger effect = higher value
# [7] = inhibition of endothelial tube formation, primary screen, imaging, VEGF stimulated, CD31 staining, tube area, NPC library (AID 1117340;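 active = compound that reduces growth-factor-driven endothelial tube area in a mixed cell culture, no cutoff stated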); details: VEGF-stimulated ADSC/ECFC co-culture, at 10 µM, stronger effect = higher value
# [8] = glucagon-like peptide 1 release enhancers, primary assay, NCI-H716 cell line, NPC library (AID 1117341;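 active = compound raises GLP1 secretion from the human gut endocrine cells, with no numeric limit stated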); details: NCI-H716 cells, at 10 µM, stronger effect = higher value
# [9] = HCT116 colon cancer cell growth inhibition, primary screen, CellTiter-Glo luminescence, NPC library (AID 1117342;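 active = compounds that lower survival of HCT116 colon cancer cells in the luminescence readout, no numeric limit stated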); details: at 20 µM (top of the series)
# [10] = CellTiter-Glo luminescent readout of SW480 viability loss, NPC library primary (AID 1117343;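 active = compounds that lower viability of the colon cancer cells in the luminescence readout, with no numeric limit stated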); details: CellTiter-Glo luminescence; at 20 µM (top of the series)
# [11] = decreased DLD-1 cellular survival, CellTiter-Glo luminescent readout, NPC compound collection, primary HTS (AID 1117346;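 active = compounds that lower survival of DLD-1 colon cancer cells in the luminescence readout, no cutoff given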); details: DLD-1 viability, CellTiter-Glo luminescence; at 20 µM (top of the series)
# [12] = molecular target: 6-phosphogluconate dehydrogenase, decarboxylating (Homo sapiens) (UniProt P52209); assay: 6PGD enzyme inhibitors, primary screen, biochemical, human, recombinant enzyme, NADPH absorbance (AID 1159550;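 active = at least 20% inhibition of 6-phosphogluconate dehydrogenase activity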); details: recombinant 6PGD, NADPH absorbance 341 nm; at 10 µM; stronger effect = higher value
# 6-phosphogluconate dehydrogenase, decarboxylating (Homo sapiens), sequence (P52209 whole entry, looked up): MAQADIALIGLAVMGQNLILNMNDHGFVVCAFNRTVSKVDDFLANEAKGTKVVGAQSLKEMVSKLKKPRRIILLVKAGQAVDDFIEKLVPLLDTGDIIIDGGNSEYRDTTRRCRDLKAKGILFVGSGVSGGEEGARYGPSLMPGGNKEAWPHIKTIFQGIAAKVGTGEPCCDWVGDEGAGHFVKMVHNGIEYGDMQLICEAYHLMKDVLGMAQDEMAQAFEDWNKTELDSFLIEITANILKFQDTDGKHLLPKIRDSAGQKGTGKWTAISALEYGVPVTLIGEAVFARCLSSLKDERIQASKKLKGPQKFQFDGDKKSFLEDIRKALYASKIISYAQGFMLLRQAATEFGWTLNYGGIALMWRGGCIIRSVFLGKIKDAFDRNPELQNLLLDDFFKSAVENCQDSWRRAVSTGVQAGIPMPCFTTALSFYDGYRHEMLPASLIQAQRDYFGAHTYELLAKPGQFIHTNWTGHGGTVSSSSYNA
# [13] = differential killing of epithelial or mesenchymal cells, primary screen, imaging, PC-3E GFP, TEM4-18 mCherry, co-culture (AID 1345086;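 active = compounds killing one labelled cell type while sparing the other, by normalised counts and ratio limits, not self-fluorescent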;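 as to all read-outs here: cells exposed to compound for 72 h before imaging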;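 as to red/green cell ratio (normalised): normalised mesenchymal count divided by normalised epithelial count so high means epithelial killing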); details: imaging cell counts, at 1 µM; for red/green cell ratio (normalised): actives lie on both sides, counts scaled to control wells, 1 = unselective
# [14] = survival rescue of mitochondrial mutant cells in low glucose, primary screen, MELAS cybrids, Rieske KO mouse fibroblasts, CellTiter-Glo (AID 1508586;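 active = mean z-score across replicates of 1.96 or higher in either the MELAS or the Rieske mutant cell line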;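 also: z relative to plate mean and SD of compound and empty wells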)
# [15] = molecular target: NAD(+) hydrolase SARM1 (Homo sapiens) (UniProt Q6SZW1); assay: SARM1 TIR NADase inhibitors, cell lysate, NAD-Glo luminescence (AID 1508614;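 active = compound whose remaining NAD level is above about 45 nM, limit read from the data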;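 also: higher remaining NAD means stronger inhibition of SARM1 NADase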); details: SAM-TIR HEK293T lysate NADase, at 1 µM, stronger effect = higher value
# NAD(+) hydrolase SARM1 (Homo sapiens), sequence (Q6SZW1 whole entry, looked up, the tested form may be a part): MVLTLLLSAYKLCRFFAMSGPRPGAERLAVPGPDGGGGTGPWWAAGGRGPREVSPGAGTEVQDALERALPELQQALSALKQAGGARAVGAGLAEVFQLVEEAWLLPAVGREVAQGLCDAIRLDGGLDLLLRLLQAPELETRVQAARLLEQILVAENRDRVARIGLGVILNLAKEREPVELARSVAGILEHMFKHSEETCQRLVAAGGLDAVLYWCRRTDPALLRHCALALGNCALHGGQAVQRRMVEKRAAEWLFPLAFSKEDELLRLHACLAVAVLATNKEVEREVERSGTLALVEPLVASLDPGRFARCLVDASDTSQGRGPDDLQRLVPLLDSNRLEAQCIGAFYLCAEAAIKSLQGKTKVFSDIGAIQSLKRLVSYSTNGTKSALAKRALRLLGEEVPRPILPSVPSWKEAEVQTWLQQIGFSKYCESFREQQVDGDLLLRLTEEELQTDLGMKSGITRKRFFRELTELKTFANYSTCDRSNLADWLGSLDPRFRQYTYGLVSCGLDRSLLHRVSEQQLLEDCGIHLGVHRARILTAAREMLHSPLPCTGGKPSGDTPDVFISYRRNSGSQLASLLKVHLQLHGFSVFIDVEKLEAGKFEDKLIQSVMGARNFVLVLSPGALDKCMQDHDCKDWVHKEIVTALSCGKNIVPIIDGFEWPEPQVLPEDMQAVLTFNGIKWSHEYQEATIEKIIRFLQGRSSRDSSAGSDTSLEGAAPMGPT
# [16] = molecular target: Mitogen-activated protein kinase 7 (Homo sapiens) (UniProt Q13164); assay: ERK5 transactivation activators in reporter cells, primary screen, cell-based, HTS (AID 1508626;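 active = luciferase signal above three times the same-plate solvent-only control wells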;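 also: luciferase driven by Gal4-ERK5 fusion binding five Gal4 sites before minimal TATA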); details: HeLa Gal4-ERK5 transactivation, 18 h, at 5 µM, stronger effect = higher value
# Mitogen-activated protein kinase 7 (Homo sapiens), sequence (Q13164 whole entry, looked up, the tested form may be a part): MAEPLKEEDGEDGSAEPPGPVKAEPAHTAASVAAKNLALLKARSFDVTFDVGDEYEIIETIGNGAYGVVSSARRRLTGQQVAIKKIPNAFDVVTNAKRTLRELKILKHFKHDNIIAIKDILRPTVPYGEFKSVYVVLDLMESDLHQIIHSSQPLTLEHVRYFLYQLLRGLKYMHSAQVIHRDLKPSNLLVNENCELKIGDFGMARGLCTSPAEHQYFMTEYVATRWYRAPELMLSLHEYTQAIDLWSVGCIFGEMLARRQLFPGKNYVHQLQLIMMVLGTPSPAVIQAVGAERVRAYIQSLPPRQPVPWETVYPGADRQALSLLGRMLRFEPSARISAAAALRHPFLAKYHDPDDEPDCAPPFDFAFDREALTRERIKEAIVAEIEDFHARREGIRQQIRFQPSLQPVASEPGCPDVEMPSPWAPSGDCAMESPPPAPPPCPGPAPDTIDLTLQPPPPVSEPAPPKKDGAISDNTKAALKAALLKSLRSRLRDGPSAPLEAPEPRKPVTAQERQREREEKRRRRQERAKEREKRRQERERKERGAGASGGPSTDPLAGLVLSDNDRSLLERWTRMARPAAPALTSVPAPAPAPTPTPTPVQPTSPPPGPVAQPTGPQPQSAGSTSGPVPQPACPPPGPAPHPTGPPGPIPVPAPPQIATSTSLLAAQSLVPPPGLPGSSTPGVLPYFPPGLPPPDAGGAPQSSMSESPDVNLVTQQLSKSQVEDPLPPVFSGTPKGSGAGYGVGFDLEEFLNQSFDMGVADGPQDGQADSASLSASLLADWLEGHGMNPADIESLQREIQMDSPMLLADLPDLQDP
# F380Y = assay: modulators of BK channel variants, profiling panel, selectivity assay, cell-based, U2OS BacMam, thallium flux, beta subunits (AID 1259406); details: at 30 µM;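 also: initial slope of Thallos dye fluorescence rise after thallium is added; log ratio against the mean of 0.3% DMSO vehicle wells on the same plate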
# F380Y/beta2Delta = assay: as above; details: at 30 µM
# [17] = molecular target: Calcium-activated potassium channel subunit alpha-1 (Homo sapiens) + Leucine-rich repeat-containing protein 26 (Homo sapiens) (UniProt Q12791+Q2I0M4); assay: as above; details: F380Y/Slo1WT/gamma1, at 30 µM
# Calcium-activated potassium channel subunit alpha-1 (Homo sapiens) + Leucine-rich repeat-containing protein 26 (Homo sapiens), sequence (Q2I0M4 whole entry, looked up, one chain of several): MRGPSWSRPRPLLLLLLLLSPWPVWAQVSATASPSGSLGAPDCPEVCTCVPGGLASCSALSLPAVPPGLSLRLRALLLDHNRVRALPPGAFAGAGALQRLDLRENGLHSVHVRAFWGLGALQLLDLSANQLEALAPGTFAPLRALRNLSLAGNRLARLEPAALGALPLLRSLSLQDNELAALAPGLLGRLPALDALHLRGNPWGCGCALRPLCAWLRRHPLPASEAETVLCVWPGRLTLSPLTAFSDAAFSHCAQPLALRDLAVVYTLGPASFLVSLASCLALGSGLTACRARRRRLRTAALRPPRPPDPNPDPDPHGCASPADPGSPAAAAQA
# [18] = sensitizers of A549 cells to miR-34 induction, primary screen, imaging, A549 dox-inducible miR-34, nuclei and caspase counts (AID 1347080;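 active = compounds whose cell count with miR-34 switched on is under 0.7 times the count with it off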); details: A549 miR-34 inducible, Hoechst nuclei count, 48 h
# [19] = measured here: epithelial PC-3E GFP cell survival
# [20] = measured here: mesenchymal TEM4-18 mCherry cell survival
# [21] = MELAS cybrid survival, CellTiter-Glo 48 h, stronger effect = higher value
# [22] = Rieske KO mouse fibroblast survival, CellTiter-Glo 72 h
compound,measurement,setting,value
CN(C)CCOC(c1ccccc1)c1ccccc1,inhibition,[1],-1.19% (inactive)
same,inhibition,[2],5.29% (inactive)
same,fluorescence ratio,[3],0.99 (inactive)
same,nuclear beta-catenin stimulation,[4]; at 10 µM,0.5% (inactive)
same,nuclear beta-catenin stimulation,"[4]; stimulation, at 2 µM",-1%
same,insulin secretion stimulation,[5],14.4% (inactive)
same,viability decrease,[6],-17.4% (inactive)
same,tube area decrease,[7],1% (inactive)
same,GLP1 secretion stimulation,[8],4.4% (inactive)
same,inhibition of viability,[9],36.7% (inactive)
same,viability decrease (inhibition),[10],57.8% (active)
same,viability decrease (inhibition),[11],1% (inactive)
same,inhibition,[12],11.2% (inactive)
same,red/green cell ratio (normalised),[13],1.07 (inactive)
same,normalised cell number,[13]; [19],1.28
same,normalised cell number,[13]; [20],1.37
same,z-score,[14]; [21],-0.301 (inactive) and 0.806 (inactive) and -0.802 (inactive)
same,z-score,[14]; [22],0.641 and 0.428 and 1.04
same,remaining NAD,[15],10 nM (inactive)
same,luciferase signal,[16],36 AU (inactive)
same,log fold change Tl+ flux,F380Y,0.0428 (inactive)
same,log fold change Tl+ flux,F380Y/beta2Delta,0.0216 (inactive)
same,log fold change Tl+ flux,[17],-0.0145 (inactive)
O=c1n(CCCN2CCN(c3cccc(Cl)c3)CC2)nc2ccccn12,inhibition,[1],-6.73% (inactive)
same,inhibition,[2],-2.41% (inactive)
same,fluorescence ratio,[3],0.97 (inactive)
same,nuclear beta-catenin stimulation,[4]; at 10 µM,4.5% (inactive)
same,nuclear beta-catenin stimulation,"[4]; stimulation, at 2 µM",0.2%
same,insulin secretion stimulation,[5],-0.1% (inactive)
same,viability decrease,[6],-48.7% (inactive)
same,tube area decrease,[7],4.5% (inactive)
same,GLP1 secretion stimulation,[8],0.4% (inactive)
same,inhibition of viability,[9],16.6% (inactive)
same,viability decrease (inhibition),[10],9.9% (inactive)
same,viability decrease (inhibition),[11],2.2% (inactive)
same,inhibition,[12],-5.67% (inactive)
same,red/green cell ratio (normalised),[13],1.12 (inactive)
same,normalised cell number,[13]; [19],1.02
same,normalised cell number,[13]; [20],1.14
same,z-score,[14]; [21],0.0745 (inactive)
same,z-score,[14]; [22],-0.0668
same,remaining NAD,[15],10 nM (inactive)
same,luciferase signal,[16],72 AU (inactive)
same,log fold change Tl+ flux,F380Y,0.0157 (inactive)
same,log fold change Tl+ flux,F380Y/beta2Delta,0.035 (inactive)
same,log fold change Tl+ flux,[17],0.0319 (inactive)
CNCCCC12CCC(c3ccccc31)c1ccccc12,inhibition,[1],-1.98% (inactive)
same,inhibition,[2],-1.64% (inactive)
same,fluorescence ratio,[3],0.83 (inactive)
same,nuclear beta-catenin stimulation,[4]; at 10 µM,1.9% (inactive)
same,nuclear beta-catenin stimulation,"[4]; stimulation, at 2 µM",-0.1%
same,insulin secretion stimulation,[5],12.2% (inactive)
same,viability decrease,[6],55.6% (active)
same,tube area decrease,[7],12.2% (inactive)
same,GLP1 secretion stimulation,[8],4.8% (inactive)
same,inhibition of viability,[9],87.4% (active)
same,viability decrease (inhibition),[10],121% (active)
same,viability decrease (inhibition),[11],68.3% (active)
same,inhibition,[12],8.09% (inactive)
same,red/green cell ratio (normalised),[13],0.89 (inactive)
same,normalised cell number,[13]; [19],1.11
same,normalised cell number,[13]; [20],0.98
same,z-score,[14]; [21],-0.365 (inactive) and 0.126 (inactive) and 0.618 (inactive)
same,z-score,[14]; [22],0.802 and 0.382 and 0.29
same,remaining NAD,[15],10 nM (inactive)
same,luciferase signal,[16],48 AU (inactive)
same,log fold change Tl+ flux,F380Y,0.104 (inactive)
same,log fold change Tl+ flux,F380Y/beta2Delta,0.203 (active)
same,log fold change Tl+ flux,[17],0.0351 (inactive)
CC1(C)O[C@@H]2C[C@H]3[C@@H]4C[C@H](F)C5=CC(=O)C=C[C@]5(C)[C@H]4[C@@H](O)C[C@]3(C)[C@]2(C(=O)CO)O1,inhibition,[1],-0.45% (inactive)
same,inhibition,[2],-1.24% (inactive)
same,fluorescence ratio,[3],0.99 (inactive)
same,nuclear beta-catenin stimulation,[4]; at 10 µM,-0.2% (inactive)
same,nuclear beta-catenin stimulation,"[4]; stimulation, at 2 µM",1.6%
same,insulin secretion stimulation,[5],1.6% (inactive)
same,viability decrease,[6],-31.1% (inactive)
same,tube area decrease,[7],-14.6% (inactive)
same,GLP1 secretion stimulation,[8],-0.5% (inactive)
same,inhibition of viability,[9],-1.83% (inactive)
same,viability decrease (inhibition),[10],15% (inactive)
same,viability decrease (inhibition),[11],-3.1% (inactive)
same,inhibition,[12],-16.5% (inactive)
same,fold change,"[18]; stronger effect = lower value, cell number ratio, induced over uninduced",1 (inactive) and 0.779 (inactive)
same,fold change,[18]; measured here: relative caspase fold change +Dox/-Dox,1.38 and 0.877
same,cell count,"[18]; measured here: total cells with miR-34 induction, stronger effect = lower value",7820 and 5180
same,cell count,[18]; measured here: total cells without miR-34 induction,7800 and 6650
same,z-score,[14]; [21],-0.397 (inactive)
same,z-score,[14]; [22],0.665
same,remaining NAD,[15],10 nM (inactive)
same,luciferase signal,[16],344 AU (active)
same,log fold change Tl+ flux,F380Y,0.00732 (inactive)
same,log fold change Tl+ flux,F380Y/beta2Delta,-0.0212 (inactive)
same,log fold change Tl+ flux,[17],-0.0123 (inactive)
